The test concerns OVCAR-3-derived ovarian cancer stem-like cells (spheroids). Description: cell growth relative to untreated control; higher = more growth (less inhibition). The settings on record: 2.29 µM; 96 h. The method, boiled down:
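Percent growth was calculated against untreated wells once blanks were subtracted and Grubbs outliers removed. The cells were OVCAR-3 spheroid-derived stem-like cells, trypsinized and plated at 50,000 cells/mL in stem cell medium on ultra-low attachment 96-well plates for a 24 h preincubation. They were then exposed to compounds at 2.29 uM for 96 h at 37°C, 5% CO2, in 4 replicate wells, and viability was measured by TOX8 resazurin fluorescence (ex 560/em 590 nm) after 4 h.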

± gives the standard deviation.

In turn, `N=N/C(=C\c1c(O)[nH]c2ccccc12)c1ccccc1` showed a cell growth of 64.5 ± 16%.
Regarding `COc1ccc(-n2/c(=N/C(=S)N(C)C)ss/c2=N\C(=S)N(C)C)cc1`, the cell growth worked out at 111 ± 15%.
In turn, `CCN1/C(=C\C(C)=C\c2sc3ccccc3[n+]2CC)Sc2ccccc21` displayed a cell growth of 31.4 ± 6.9%.
Then `CN1CCCC2C(c3ccccc3)C(C3=NCCCC3)C(c3ccccc3)CC21` (configuration not stated), with 110 ± 27%; and `C=C(NC(=O)C(=C)NC(=O)c1csc(C2=N[C@@H]3c4csc(n4)C4NC(=O)c5csc(n5)C([C@](C)(O)[C@@H](C)O)NC(=O)[C@H]5CSC(=N5)/C(=C/C)NC(=O)C(C(C)O)NC(=O)c5csc(n5)C3(CC2)NC(=O)[C@H](C)NC(=O)C(=C)NC(=O)C(=C)NC(=O)C(C(C)C)N[C@@H]2C=Cc3c([C@@H](C)O)cc(nc3[C@H]2O)C(=O)OC4C)n1)C(N)=O` (some centres not stated), with 56.7 ± 21%.
Then `CCc1cccc(CC)c1NC(=O)C(C#N)C1=C(Cl)C(=O)c2ccccc2C1=O` (configuration not stated), with 70.3 ± 31%.
Turning to `CN(C)CCCN1c2ccccc2Sc2ccc3ccccc3c21`, the cell growth stood at 117 ± 58%.
In the case of `CNc1nc(N(C)C)nc(N(C)C)n1`, the cell growth is 89.9 ± 20%.
Then `CC(=O)N=C1N(/C=C2\C(=O)Oc3ccccc3C2=O)C(=O)/C(=C/c2ccccc2Cl)N1C`, with 122 ± 43%; and `Nc1ncnc2c([C@@H]3O[C@H](CO)[C@@H](O)[C@H]3O)c[nH]c12`, with 127 ± 35%.
For `CN(C)CCN1C(=O)c2cccc3cc(N)cc(c23)C1=O`, the cell growth came out at 60.2 ± 11%.
`Cc1c2ccnc(C(N)=O)c2c(C)c2c1[nH]c1ccccc12` came in with a cell growth of 113 ± 10%.
Consider `C=C1C(=O)O[C@@H]2/C=C(/C)C(=O)C[C@H]3OC(C)(C)O[C@]3(C)C[C@@H](OC(=O)/C(C)=C\C)[C@@H]12`, for which the cell growth worked out at 90.5 ± 31%.
With `Cc1c2cc[n+](CCN3CCCCC3)cc2c(C)c2c1[nH]c1ccc(O)cc12`, the cell growth turned out to be 146 ± 52%.
Then `CCC12C[N+]3([O-])CCc4c([nH]c5ccccc45)C(C(=O)OC)(c4cc5c(cc4OC)N(C)C4C(O)(C(=O)OC)C(OC(C)=O)C6(CC)C=CCN7CCC54C76)CC(C3)C1O2` (configuration not stated), with 27.9 ± 4.2%; and `O=[N+]([O-])c1cccc2nc3ccccc3c(NCCCNc3c4ccccc4nc4cccc([N+](=O)[O-])c34)c12`, with 10.8 ± 2.9%; and `CN(C)c1ccc(/C=N/N=C2\C(=O)Nc3c(Cl)cc(Cl)cc32)cc1`, with 106 ± 28%.
The compound `Cc1ccc(NC(=O)c2cc3ccccc3c(N=Nc3ccccc3O)c2O)c(C)c1` came in with a cell growth of 75.2 ± 20%.
Turning to `CCCCS(=N)(=O)CCC(N)C(=O)O` (configuration not stated), the cell growth came to 86.6 ± 8.1%.
As for `O=C(O)c1ccccc1-c1ccccc1C(=O)Nc1ccc2c(c1)Cc1ccccc1-2`, the cell growth was found to be 80.8 ± 29%.
As for `Nc1nc2n[nH]nc2c(=O)[nH]1`, the cell growth came to 91.6 ± 14%.
Then `Nc1ncnc2c(C3OC(CO)C(O)C3O)[nH]nc12` (configuration not stated), with 23.9 ± 5.3%.
In turn, `CCCN(CCC)C(=S)Sc1nc(C)nc(N2CCN(c3nc(C)nc(SC(=S)N(CCC)CCC)c3[N+](=O)[O-])CC2)c1[N+](=O)[O-]` yielded a cell growth of 107 ± 22%.
`CC12CC(Br)(Br)C(=O)C3C1CCCC32` had a cell growth of 159 ± 19%.
Consider `Cc1ccc([N+](=O)[O-])cc1NC(=O)c1cccc([N+](=O)[O-])c1O`, for which the cell growth is 146 ± 41%.
`COc1ccc2cccc(C(=N)c3ccc(C)c4c3CCC4)c2c1` came in with a cell growth of 95.3 ± 25%.
`O=c1cnn(C2OC(CO)C(O)C2O)c(=S)[nH]1` (configuration not stated) yielded a cell growth of 100 ± 24%.
The compound `CC(C)(O)CCC(O)C(C)(O)C1CCC2(O)C3=CC(=O)C4(O)CC(O)C(O)CC4(C)C3CCC12C.CC(C)(O)CCC(O)C(C)(O)C1CCC2(O)C3=CC(=O)C4CC(O)C(O)CC4(C)C3CCC12C` (configuration not stated) came in with a cell growth of 98 ± 21%.
`CC1=C(C(=O)NCc2ccccc2)C(c2ccccc2O)C(C(=O)NCc2ccccc2)=C(C)N1` showed a cell growth of 76.9 ± 12%.
As for `N#CC(C#N)=Cc1cccc(Oc2ccccc2)c1`, the cell growth came to 74.1 ± 8%.
The compound `CC(C)CCCC(=O)CCCCCCC(=O)CCN(O)C(=O)C(N)CO` (configuration not stated) showed a cell growth of 136 ± 15%.
As to `Cc1cc2cc3cc(C)c(N)cc3nc2cc1N`, the cell growth was found to be 40.2 ± 5.5%.
Compound `COc1ccc(/C=C/c2cc(O)cc(O[C@@H]3O[C@H](CO)[C@@H](O)[C@H](O)[C@H]3O)c2)cc1O` registered a cell growth of 106 ± 26%.
On to `O=c1cccccc1O`, for which the cell growth worked out at 92.1 ± 38%.
Then `O=c1c(O)c(-c2ccc(O)c(O)c2)oc2cc(O)ccc12`, with 94.3 ± 22%; and `CC1=NN(C(=O)c2ccncc2)C(=O)C1N=Nc1ccc(F)cc1` (configuration not stated), with 146 ± 33%.
In turn, `CC(C)c1cccc(O)c(=O)c1` returned a cell growth of 91.8 ± 19%.
Then `O=S(=O)(c1cccc(N=C=S)c1)c1cccc(N=C=S)c1`, with 111 ± 11%; and `COC1(O)C(=O)c2ccccc2OC1(OC)c1ccccc1` (configuration not stated), with 118 ± 26%.
Then `Nc1nc(N)c2cc(Sc3cccc(C(F)(F)F)c3)ccc2n1`, with 94.4 ± 24%.
The compound `CN=c1sc2c(n1C)C(=O)c1ccccc1C2=O` came in with a cell growth of 83.2 ± 26%.
Then `CCNC(=O)OCc1c(COC(=O)NCC)c(-c2ccc(Cl)c(Cl)c2)n2c1CCC2`, with 74.1 ± 12%.

The values above are taken from the supplement of paper PMC3484114.
